Bioassay records deposited in PubChem by National Center for Advancing Translational Sciences (NCATS).
D2 ag-1 – activates the human D2 dopamine receptor; P14416; HEK293 T-REx D2 cells, calcium flux agonist mode; activation, % at 2 µM; 340,000 compounds, 0.53% hits; AID 485358;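 active means activation over 3 SD above normal in the single-dose calcium agonist read, cut at about 30% in these data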; further: 0% is about no effect
Target sequence (P14416 whole entry, looked up): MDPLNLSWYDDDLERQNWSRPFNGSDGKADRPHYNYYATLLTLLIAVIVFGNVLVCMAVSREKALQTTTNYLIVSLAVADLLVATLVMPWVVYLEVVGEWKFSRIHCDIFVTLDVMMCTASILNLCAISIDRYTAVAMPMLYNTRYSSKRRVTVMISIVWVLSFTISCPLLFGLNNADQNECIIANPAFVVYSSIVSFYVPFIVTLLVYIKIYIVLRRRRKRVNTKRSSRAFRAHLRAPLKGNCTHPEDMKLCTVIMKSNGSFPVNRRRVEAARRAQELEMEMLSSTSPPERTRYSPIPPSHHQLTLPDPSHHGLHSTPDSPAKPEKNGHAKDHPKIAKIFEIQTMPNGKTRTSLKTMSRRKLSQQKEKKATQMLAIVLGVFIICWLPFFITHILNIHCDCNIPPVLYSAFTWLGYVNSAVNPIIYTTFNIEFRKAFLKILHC
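Tetracycline-induced HEK293 T-REx cells with force-coupled D2 receptor, plated overnight at 30 C, loaded with no-wash calcium dye. After a 10 s baseline, compound was pin-added and calcium flux read kinetically for 180 s; calcium rises flagged agonists.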
D2 antag – antagonizes the human D2 dopamine receptor. P14416. HEK293 TREx D2 cells, calcium flux, dopamine EC80. inhibition, % at 10 µM. 340,000 compounds, 2% hits. AID 485344; in the data active means inhibition above about 30%; inactive means below that, where a call was filed; further: 0% is about no effect
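In this primary screen, negative modulation is detected by tracking calcium flux after an EC80 dopamine challenge in inducible HEK293 T-REx D2 cells preexposed to test compound for 180 s.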
D2 PAM-1 – human D2 receptor positive allosteric modulation | P14416 | DiscoveRx D2 beta-arrestin cells, luminescence, 90 min; 100% = 57 uM dopamine signal | potentiation, % (concentration not given with the values) | 360,000 compounds, 0.23% hits; in the data active means potentiation above about 50%; inconclusive means mostly about 30% to 49%
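PathHunter D2 cells, attached overnight at 37 deg C, received compound in DMSO plus dopamine at EC20 (50 nM final) for 90 min at 37 deg C. Beta-arrestin recruitment was read as luminescence after 1 h with detection reagent at ambient temperature.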
D2 PAM-2 – positive allosteric modulators of human D2 dopamine receptor. P14416. AID 485347. potentiation, % at 10 µM. 340,000 compounds, 0.34% hits. HEK293 T-REx D2, calcium flux, EC20 dopamine potentiation;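 active means potentiation over 3 SD above the plate norm, cut at about 30% in these data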; further: 0% is about no effect
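Using a no-wash calcium dye in inducible, force-coupled HEK293 Trex cells expressing D2, we tracked fluorescence each second for 180 s after compound, then for 180 s after EC20 dopamine to detect augmented signalling.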
LDHA inh – blocks human lactate dehydrogenase A. activity change, % (values are at about 110 or 230 µM). 480,000 compounds, 0.15% hits. purified LDHA, NADH/diaphorase-resazurin fluorescence; hits give low values; in the data active means activity change below about -30%; inconclusive means mostly about -25% to -30%;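 further: plate controls were DMSO wells for no effect and wells without enzyme for full effect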
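LDH5 2 nM; NADH 0.06 mM, pyruvate 0.2 mM; 200 mM Tris pH 7.4, EDTA, Tween-20; 5 min RT. Detection: diaphorase 0.133 mg/mL + resazurin 37 µM, fluorescence ex540/em590 at 0 and 20 min; normalized to enzyme-free and DMSO wells.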
D2 ag-2 – agonists of human D2 dopamine receptor (beta-arrestin) | activation, % (no concentration beside the values) | 360,000 compounds, 0.084% hits | P14416 | AID 624465 | DiscoveRx PathHunter D2 beta-arrestin, luminescence, 90 min; 100% = 57 uM dopamine signal; in the data active means activation above about 40%; inconclusive means between about 15% and that limit
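Agonist mode: compounds alone added to overnight-plated D2 PathHunter cells for 90 min at 37 C, with 57 uM final dopamine (EC100) defining full response. Beta-arrestin recruitment detected by chemiluminescent reagent, read after 1 h at ambient temperature.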
* hit, by the source's call. Hits are enriched below; roughly 2.1% of the tested compounds scored in any of these assays.

`COC(=O)c1cc(CN2CCN(c3ccccc3C)CC2)ccc1O` gave D2 ag-1 -1, D2 antag 58*, D2 PAM-1 -21, D2 PAM-2 -13, LDHA inh -15 and D2 ag-2 -4.
Screening COC(=O)[C@H](C)NC(=O)NC1CCN(Cc2ccccc2)CC1 returned D2 ag-1 0, D2 antag 50*, D2 PAM-1 -20, D2 PAM-2 -11, LDHA inh -10 and D2 ag-2 -2.
For CNC[C@H](O)c1ccc(O)c(O)c1 the results were D2 ag-1 5, D2 antag 25, D2 PAM-1 79*, D2 PAM-2 -18, LDHA inh 8 and D2 ag-2 63*.
Screening CC(C)OC(=O)c1nc2ccccc2nc1N1CCN(c2ccc(F)cc2)CC1 returned LDHA inh -3.
Screening CCOc1ccc(NC(=O)CC2C(=O)Nc3ccccc3N2C(=O)c2ccc(C(C)(C)C)cc2)cc1 (stereo not given) returned LDHA inh 5.
Screening CCCCCCCOC(=O)c1c(C)oc2ccc(NS(=O)(=O)c3cccs3)cc12 returned LDHA inh 13.
Nc1ccc(/C=C/C(=O)c2cccs2)cc1 was read as D2 ag-1 26, D2 antag 60*, D2 PAM-1 -2, D2 PAM-2 -27, LDHA inh -5 and D2 ag-2 1.
Screening CC1(C)CC(=O)c2cc(C#N)c(SCc3ccc(Cl)cc3)nc2C1 returned LDHA inh 3.
For CC(C)c1ccccc1NC(=S)NC1CCN(Cc2ccccc2)CC1 the results were D2 ag-1 1, D2 antag 96*, D2 PAM-1 -14, D2 PAM-2 -27, LDHA inh -8 and D2 ag-2 -5.
Cn1ncc(Cl)c1C(=O)N/N=C/c1cccc(OC2CSC2)c1 was read as D2 ag-1 1, D2 antag 5, D2 PAM-1 -7, D2 PAM-2 -3, LDHA inh -1 and D2 ag-2 -4.
Screening O=[N+]([O-])c1ccccc1/C=C/CN1CCCCC1 returned D2 ag-1 0, D2 antag 36*, D2 PAM-1 -20, D2 PAM-2 -18, LDHA inh -3 and D2 ag-2 6.
`O=C(CN1CCC(NC(=O)c2ccco2)CC1)Nc1ccccc1C(F)(F)F` gave D2 ag-1 0, D2 antag 50*, D2 PAM-1 -6, D2 PAM-2 9, LDHA inh -3 and D2 ag-2 -1.
For COc1ccc(NC(=O)Cn2nc(-c3ccc(C)cc3)c3ccccc3c2=O)cc1 the results were LDHA inh -4.
`COc1ccccc1OCC(=O)N(Cc1ccc(-c2ccc(Cl)cc2)o1)C1CCS(=O)(=O)C1` (stereo not given) gave LDHA inh 6.
O=C(COC(=O)c1cc(Br)c[nH]1)NCc1ccc(F)cc1 was read as LDHA inh 2.
For O=S(=O)(c1ccccc1)c1cnc2cc3c(cc2c1N1CCN(c2ccccc2)CC1)OCCO3 the results were LDHA inh 16.
`COc1ccc2c(c1OC)C(=O)N1c3ccccc3C(=O)N(c3ccc(F)cc3)C21` (stereo not given) gave D2 ag-1 0, D2 antag 41*, D2 PAM-1 0, LDHA inh -4 and D2 ag-2 -2.
For CCN(c1ccccc1)S(=O)(=O)c1cnc[nH]1 the results were D2 ag-1 1, D2 antag 34*, D2 PAM-1 4, D2 PAM-2 1, LDHA inh -6 and D2 ag-2 -3.
C/C(O)=C(/C=Nc1ccccc1)C(=O)Nc1ccccc1 was read as D2 ag-1 1, D2 antag 33*, D2 PAM-1 -1, D2 PAM-2 11, LDHA inh -12 and D2 ag-2 -3.
